Compounds with a hit are over-represented: about 18% of the library has one in this group of screens.
DT40 TDP1 no CPT: qHTS for Inhibitors of human tyrosyl-DNA phosphodiesterase 1 (TDP1): qHTS in cells in absence of CPT; DT40 Tdp1-/- hTDP1 cells, no CPT, ATP luminescence, 48 h; Potency, µM (series often up to 46.2 µM), for the others: at the top dose activity change, negative = growth inhibition, usual class: inhibitors; 15% of 420,000 active; AID 686978, 2013; note: potency is the fitted concentration of half-maximal effect; % is set by controls: 0 for no effect and ±100 for the full control effect; nearly all actives have a fitted effect of over 55% in size
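Growth of hTDP1-complemented DT40 Tdp1-knockout cells is measured by ATP luminescence after at least 48 hr compound exposure at 37 °C, with DMSO substituting for the 20 nM CPT used in the parallel screen.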
TDP1 cell CPT: DT40-hTDP1 cell growth loss with CPT; chicken DT40 Tdp1-/-;hTDP1 cells + 20 nM CPT, ATP luminescence, 48 h; Potency, µM (titrated, usually from 46.2 µM), without a hit: top-dose activity change, negative = growth inhibition, most hits filed as inhibitors; 12% of 420,000 active; note: potency is the fitted concentration of half-maximal effect; % is set by controls: 0 for no effect and ±100 for the full control effect; nearly all actives have a fitted effect of over 55% in size
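Chicken DT40 Tdp1-/- cells complemented with human TDP1, 400 cells/well, exposed to compounds plus 20 nM camptothecin for at least 48 h at 37 C; viability read as ATP content by CellTiter-Glo luminescence.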
TGFb inhibitor: inhibitors of TGF-b signaling; HepG2 CAGA-GFP TGF-b/SMAD3 reporter, GFP fluorescence, 18 h; TGF-beta stimulated, 500 pg/mL final; Potency, µM (series often up to 46.1 µM), for the others: top-dose activity, negative = inhibition, most hits filed as inhibitors; 1.2% of 410,000 active; note: potency is the fitted concentration of half-maximal effect; % is set by controls: 0 for no effect and ±100 for the full control effect; nearly all actives have a fitted effect of over 65% in size
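HEPG2 CAGA-GFP, 1000 cells/well; 2 h settle, 37 C; cpd via pin tool; TGF-b 500 pg/mL final; 18 h, 37 C; GFP imaging ex488/em500-530; %Activity normalised to -TGF-b and +DMSO controls; CRC fit, curve class.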
IL-1B inflam inh: inhibitors of inflammasome signaling (IL-1 beta secretion). THP-1 LPS/ATP IL-1B secretion, AlphaLISA, 16 h; active compounds read low. activity change, % at 57.5 µM. 4.7% of 360,000 active. AID 743279; in the data active = activity change below about -50%; inconclusive = mostly about -30% to -49%; note: % is set by controls: 0 for no effect and ±100 for the full control effect
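Secreted IL-1B measured by AlphaLISA bead assay after 16 h compound exposure of THP-1 cells; compounds (final up to 57.5 uM) added 1 h before LPS (250 ng/mL) and ATP (1.25 mM) stimulation; lower signal means less secretion.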
TDP1 block: blocks human tyrosyl-DNA phosphodiesterase 1. Q9NUW8. recombinant TDP1, AlphaScreen DNA substrate cleavage. Potency, µM (highest dose often 130 µM), without a hit: at the highest dose activity change, negative = inhibition, most hits filed as inhibitors. 0.28% of 350,000 active. AID 485290; note: potency is the fitted concentration of half-maximal effect; % is set by controls: 0 for no effect and ±100 for the full control effect; nearly all actives have a fitted effect of over 40% in size
Target sequence (Q9NUW8 whole entry, looked up): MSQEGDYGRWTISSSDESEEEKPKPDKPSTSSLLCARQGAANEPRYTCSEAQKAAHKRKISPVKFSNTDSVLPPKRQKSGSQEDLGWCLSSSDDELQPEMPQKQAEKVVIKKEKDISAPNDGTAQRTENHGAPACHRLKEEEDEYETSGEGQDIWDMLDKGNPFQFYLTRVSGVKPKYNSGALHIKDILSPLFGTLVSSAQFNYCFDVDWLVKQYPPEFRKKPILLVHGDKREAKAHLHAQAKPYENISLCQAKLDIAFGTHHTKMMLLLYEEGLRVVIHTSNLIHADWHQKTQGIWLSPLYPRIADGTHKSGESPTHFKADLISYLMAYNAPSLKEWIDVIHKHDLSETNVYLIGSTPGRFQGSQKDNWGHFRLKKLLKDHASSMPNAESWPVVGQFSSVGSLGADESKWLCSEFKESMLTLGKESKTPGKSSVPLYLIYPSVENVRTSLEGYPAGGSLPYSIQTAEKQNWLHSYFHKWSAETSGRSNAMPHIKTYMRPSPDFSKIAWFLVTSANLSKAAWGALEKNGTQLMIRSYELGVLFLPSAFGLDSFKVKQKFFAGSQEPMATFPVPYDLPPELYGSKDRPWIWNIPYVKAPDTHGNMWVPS
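AlphaScreen read-out: signal falls as enzyme removes the 3' tyrosine-FITC from a 5'-biotinylated DNA oligo (15 nM, 5 min, RT). Enzyme was E. coli-made recombinant Tdp1 at 1 nM, exposed to compound for 15 min beforehand; beads 10 ug/ml, 10 min.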
HepG2 tox: HepG2 cytotoxicity, counter-screen for TGF-b inhibitors | HepG2 CAGA-GFP viability, ATP luminescence, 18 h | Potency, µM (top dose mostly 46.1 µM), for inactives: at the top dose activity change, negative = cytotoxicity, usual class: cytotoxic | 0.76% of 410,000 active; note: potency is the fitted concentration of half-maximal effect
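HepG2 CAGA-GFP cells (1000/well, DMEM with 1% FBS) received compound, then TGF-beta at 500 pg/mL final, and were incubated 18 hours at 37 degrees C. Viability was read by CellTiter-Glo luminescence. Media-only wells were set as complete cell-killing and DMSO as no toxicity.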
Numbers without * were called inactive; ? = inconclusive; . = no result shown. Unless noted, calls come from the whole dose curve; as a rule, active = well fitted curve in the direction sought with a large enough effect; inconclusive = small, poorly fitted or top-dose-only effect, or another doubt; inactive = no such curve, though single readings can be large; an effect the other way counts as inactive or inconclusive.

SMILES	DT40 TDP1 no CPT	TDP1 cell CPT	TGFb inhibitor	IL-1B inflam inh	TDP1 block	HepG2 tox
CC1CCC2(CC1)NC(=O)N(CC(=O)Nc1cccc(S(=O)(=O)N3CCOCC3)c1)C2=O (centres undefined)	2%	-12%	4%	22	3%	-54%
Cc1nc(C)c(-c2ccc(SCC(=O)Nc3ccc(F)c(F)c3)nn2)s1	9.2µM*	13µM*	-2%	.	0%	-29%
Fc1ccc(CSc2ccc3nnc(-c4cccnc4)n3n2)cc1	16µM*	16µM*	-2%	?	2%	1%
O=C(NNC(=O)c1ccc(Oc2ccc(C3SCCS3)cc2)o1)c1ccc(Cl)cc1	?	?	-12%	-11	.	-23%
CCOc1ccc(NC(=O)c2sc(-n3nc(C)c(Cc4ccc(Cl)cc4)c3C)nc2C)cc1	-21%	5%	1%	.	8%	-3%
Cc1ccc2cc(CN(CC(C)C)S(=O)(=O)c3ccccc3)c(=O)[nH]c2c1	?	?	-16%	1	-2%	-25%
O=c1cc(CN2CCN(c3cccc(Cl)c3)CC2)c2cc(O)c(-c3ccccc3)cc2o1	18µM*	13µM*	0%	26	7%	-12%
Cc1cccc(COC(=O)CCCNC(=O)c2ccc(Cl)cc2)c1	-21%	-15%	-8%	-7	-17%	-19%
N[C@H](CSCc1ccccc1)C(=O)Nc1ccc([N+](=O)[O-])cc1	?	-15%	-5%	0	.	-102%
Cc1ccc2c(c1)-c1[nH]c(=S)ncc1CS2	18µM*	?	?	-1	.	-3%
COc1ccc(CNc2ccnc(-c3ccc(N(C)C)cc3)n2)c(OC)c1	?	26µM*	.	.	.	.
CC(=O)c1ccc(NS(=O)(=O)c2cc(-c3cnc(C4CC4)o3)ccc2C)cc1	?	13µM*	-20%	66	0%	-21%
Cn1nc(-c2ccc(Cl)cc2)c2cc(C(=O)NCCCN3CCCC3)sc21	23µM*	?	4%	-89*	7%	-15%
Cc1cccc2sc(NNC(=O)c3ccc(S(=O)(=O)N4CCCC(C)C4)cc3)nc12 (centres undefined)	3.7µM*	4.1µM*	13µM*	135	7%	-61%
CCCCn1c(N)c(N(CC(C)C)C(=O)c2c(-c3ccccc3)noc2C)c(=O)[nH]c1=O	-1%	0%	12%	12	0%	7%
O=C(NCc1ccc(F)c(F)c1)c1cccc2c(-c3cccnc3)coc12	?	?	1%	-63*	.	-33%
CCc1cccc(C)c1NC(=O)CO/N=C(\N)CC(=O)NC1CCCCC1	-21%	-6%	-1%	30	1%	-3%
CCCOC(=O)c1ccc(Oc2c(-c3ccc(OCC)cc3O)n[nH]c2C)cc1	18µM*	16µM*	11µM*	-102*	-5%	11µM*
O=S(=O)(c1cccnc1)N1CCn2cccc2C1c1ccccc1F (centres undefined)	-25%	-25%	5%	-4	.	-14%
Cc1ccc(Cl)cc1N1CCN(C(=O)C2CCN(S(C)(=O)=O)CC2)CC1	5.8µM*	?	-12%	0	5%	-20%
Cc1ccc(Nc2cc(C)nc3ncnn23)cc1	-14%	12%	-23%	17	.	-32%
O=C(NCc1cccc(C(F)(F)F)c1)C1CCCN(c2cnccn2)C1 (centres undefined)	3%	-8%	2%	0	4%	-13%
COCCC(=O)N1CCC(Oc2ccc(C(=O)N3CCCC(OC)C3)cc2)CC1 (centres undefined)	27%	-27%	0%	-5	2%	-25%
Cc1ccc(S(=O)(=O)Oc2ccc3c(c2)O/C(=C\c2cccnc2)C3=O)cc1	21µM*	?	3%	-9	4%	-2%
Cc1ccc(C(=O)CC2(O)C(=O)N(C)c3ccc(Br)cc32)c(C)c1 (centres undefined)	-26%	?	12%	-4	9%	0%
SMILES	DT40 TDP1 no CPT	TDP1 cell CPT	TGFb inhibitor	IL-1B inflam inh	TDP1 block	HepG2 tox
COc1ccc(CC(=O)Nc2cccc(-c3ccc4nncn4n3)c2)cc1OC	15µM*	?	-1%	30	0%	2%
CCOC(=O)[C@]12CCCC=C1N(Cc1cccc3ccccc13)C(=O)[C@H](CC(=O)NCc1ccc(C)o1)C2	?	?	.	-2	.	.
CCCCC[C@H](O)/C=C/[C@H]1OC(=O)C[C@H](O)[C@@H]1C/C=C\CCCC(=O)O	.	.	.	.	9%	.
COc1cc(OC)c2cc(C(=O)N/N=C/c3cccc(OC)c3O)[nH]c2c1	6.5µM*	15µM*	?	114	7%	-22%
COc1ccc2nc(/N=C(\N)NC(=O)N3c4ccccc4Sc4ccccc43)nc(C)c2c1	16µM*	13µM*	-4%	4	0%	-15%
COc1ccc(CCNCC2C(Oc3ccc(Cl)cc3)C(=O)N2c2ccccc2C)cc1OC (centres undefined)	23µM*	?	?	-73*	3%	-33%
COc1cccc(-n2cc(C(=O)NCc3ccccc3OC)c3ccccc3c2=O)c1	?	?	-14%	.	4%	-11%
COc1cccc(C(=O)Nc2ccc(NC(=O)C3CC=CCC3C(=O)O)cc2)c1 (centres undefined)	0%	2%	?	14	-3%	7%
O=C1CCc2cc(NS(=O)(=O)c3cc(F)ccc3F)cc3c2N1CC3	0%	-3%	-3%	7	.	4%
COc1ccccc1NC(=O)CSc1nnc(CCC(=O)Nc2ccccc2F)n1C	-26%	-10%	3%	-13	.	-1%
c1ccc(-n2nnnc2Sc2ncnc3sc4c(c23)CCCC4)cc1	3.3µM*	4.1µM*	-2%	-25	-3%	2%
COc1ccc(C(=O)N2CCC3(CCN(C(=O)Nc4ccccc4)CC3)CC2)cc1	?	9%	.	.	.	.
Cc1ccccc1S(=O)(=O)NC(=O)C1(C)CCN1C(=O)CC(c1ccccc1)c1ccccc1 (centres undefined)	5.8µM*	5.8µM*	?	26	.	7%

Compound activity as filed in PubChem.
